HCV inh: HCV inhibition | Potency, µM (highest dose often 41.8 µM), inactives show at the top dose activity change, negative = inhibition, actives largely listed as inhibitors | Huh7.5.1 HCVcc-Cre infection, luciferase reporter, 44 h | AID 651820 | hit rate 3.4% among 340,000; note: potency is the fitted concentration of half-maximal effect; % is set by controls: 0 for no effect and ±100 for the full control effect
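Infectious HCVcc-Cre (~0.5 moi) was added to cells just after compound, with cells seeded 4 h earlier at 1,000 per well. Luciferase activity after 44 h culture reported infection; substrate was incubated 15 min at room temperature before reading.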
HCMV inh: blocks human cytomegalovirus replication | HFF cells, HCMV-luciferase reporter, 72 h; stronger effect = lower value | activity change, negative = inhibition, % at 57.5 µM | hit rate 4.5% among 410,000 | AID 1259415; in the data active = activity change below about -60%; inconclusive = no clear call, values can overlap the other calls; inactive = above about -39%; note: % is set by controls: 0 for no effect and ±100 for the full control effect
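Human foreskin fibroblasts infected with luciferase-reporter HCMV at MOI 1 PFU/cell, compounds at two doses. Luciferase measured 72 h post infection; normalized to buffer-only basal and Salinomycin (10uM) controls.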
Pf growth 48h: P. falciparum growth inhibition at 48 hours (one generation) | P. falciparum luciferase growth in erythrocytes, 48 h | Potency, µM (series often up to 28.7 µM), for the others: at the top dose activity change, negative = inhibition, actives largely listed as inhibitors | hit rate 5.9% among 310,000 | AID 504832; note: potency is the fitted concentration of half-maximal effect; % is set by controls: 0 for no effect and ±100 for the full control effect
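In quantitative HTS format, infected erythrocytes bearing luciferase-reporter parasites were treated for a single generation at 37 C. Luminescence after adding detection reagent served as the growth measure.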
CHX counter: counter-screen for Shiga toxin inhibitors: cycloheximide protein synthesis inhibition | cell reporter, cycloheximide protein synthesis inhibition counterscreen | max response, % | hit rate 12% among 300,000 | AID 2314; in the data active = max response mostly above about 13%, no sharp cut-off; inactive = mostly below about 14%; note: read at 38.3 µM for the half of the compounds with a filed dose; 0% is about no effect
Shiga toxin inh: inhibitors of Shiga toxin in Vero cells; hit rate 9.2% among 290,000; Vero cells, Shiga toxin protein synthesis inhibition reporter; inhibition, % at 38.7 µM; AID 2315; in the data active = inhibition mostly above about 28%, no sharp cut-off; inactive = mostly below about 43%; note: 0% is about no effect
Pf growth 96h: inhibits malaria parasite growth, 96 h; P. falciparum luciferase reporter growth, 96 h; Potency, µM (top dose mostly 28.7 µM), for inactives: at the highest dose activity change, negative = inhibition, usual class: inhibitors; hit rate 6.9% among 320,000; AID 504834; note: potency is the fitted concentration of half-maximal effect; % is set by controls: 0 for no effect and ±100 for the full control effect
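Two-generation exposure (96 h) targets delayed-death phenotype. Reporter parasites carrying integrated firefly luciferase, in red cells at 2% hematocrit and 0.05% parasitemia final, kept at 37 C, 5% CO2; luminescence loss indicates inhibition.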
* hit, by the source's call; i = inactive; u = inconclusive; x = no result given; ! = not active in a repeat; [ ] = dose if it differs, or a comment. Compounds with a hit are over-represented: about 21% of the library has one in this group of screens. Unless noted, calls come from the whole dose curve; as a rule, active = well fitted inhibition curve with a large enough effect; inconclusive = small, poorly fitted or top-dose-only effect, or another doubt; inactive = no such curve, though single readings can be large or run the other way.

SMILES	HCV inh	HCMV inh	Pf growth 48h	CHX counter	Shiga toxin inh	Pf growth 96h
Cc1c(NC(=O)CN2C(=O)NC3(CCCC3)C2=O)c(=O)n(-c2ccccc2)n1C	-3.0%	-100.9*	11.9%	-7.3	-7.2	4.6%
CC(OC(=O)CCN1C(=O)C2CC=CCC2C1=O)C(=O)c1ccc(F)cc1 (stereo not drawn)	-3.9%	-18.7	-23.6%	x	x	-1.2%
Cc1c(C2(O)CCCCC2)[nH]c2ccc(C(F)(F)F)cc12	u	-9.9	x	x	x	x
O=C(O)c1cc(Nc2nc(N3CCOCC3)nc(N3CCOCC3)n2)ccc1Cl	0.3%	-8.9	-7.8%	-1.1	-7.1	-7.6%
CCOc1ccc(S(=O)(=O)Nc2cccc(N(C)S(C)(=O)=O)c2)cc1	10µM*	-35.4	-7.4%	4.3	13.7	x
O=C(c1cc2cc(Br)ccc2o1)N1CCCC1	-19.4%	-29.7	-61.3%	39.2*	61.3*	-27.2%
Cc1cccc(N2CCN(c3nnnn3-c3ccccc3)CC2C)c1 (stereo not drawn)	u	1.8	x	-1.7	-5.2	5.86µM*
O=C(NCCc1ccccc1Cl)c1ccc2c(c1)nc1n2CCOC1	x	44.3	x	x	x	x
O=C(/C=C/c1cccc(Oc2ccccc2)c1)N1CCOCC1	-1.6%	-12.1	76.0%	33.8*	86.3*	354.5%
COc1ccc(OC)c(-c2cc(C(=O)N/N=C/c3cc(OC)c(OC)cc3OC)c3ccccc3n2)c1	11.3%	-10.5	x	x	x	x
Cc1oc(=O)c(NC(=O)c2ccccc2)cc1C(=O)c1ccccc1	-19.0%	118.4	90.0%	63.7*	100.8*	35.0%
CCOc1ccc(CN(C)C(=O)c2ccc3ccccc3n2)cc1	0.2%	25.6	3.2%	-1.7	14.1	37.9%
COc1ccc(NC(=S)NC(C)Cc2cccs2)cc1 (stereo not drawn)	8.8%	u	45.5%	28.7*	67.6*	-12.8%
Cc1nn(-c2ccc(N3CCCCC3)nn2)c(C)c1CCC(=O)Nc1ccccc1F	-17.3%	0.0	28.1%	21.8*	62.8*	57.8%
CS(=O)(=O)Cc1nc2ccccc2oc1=O	-19.5%	23.9	u	-3.0	29.8	6.57µM*
CCc1cc(=O)[nH]c(SCc2ccc(C)cc2)n1	1.0%	-31.9	6.6%	8.1	-11.7	-6.0%
O=C(NCc1ccc(C(F)(F)F)cc1)C12CN(Cc3ccccc3)CC1C(c1cccc([N+](=O)[O-])c1)=NO2 (stereo not drawn)	u	-6.2	9.28µM*	12.4	13.0	9.28µM*
Cn1c(=O)n(C)c2cc(CNCc3ccc(C(=O)O)cc3)ccc21	x	5.5	x	x	x	x
O=Cc1cc2ccccc2nc1SCc1ccc(Cl)cc1	u	-82.5*	7.7%	-5.0	-24.6	-11.9%
CC(=O)c1c(C)[nH]c(C(=O)CN2C(=O)NC3(CCCCC3C)C2=O)c1C (stereo not drawn)	-23.2%	14.4	-0.5%	x	x	0.9%
O=C(CCCCCn1c(=S)[nH]c2cc3c(cc2c1=O)OCO3)N1CCN(Cc2ccccc2)CC1	u	-24.7	11.7µM*	0.1	11.1	-1.1%
O=C(c1c[nH]c2ccccc12)C(O)C(c1ccccc1)N1CCOCC1 (stereo not drawn)	8.8%	31.4	-4.1%	-1.0	7.2	12.6%
COc1ccc(-c2nc(CSCC(=O)NCc3ccc4c(c3)OCO4)c(C)o2)cc1	6.7%	42.6	x	-3.8	-14.2	5.86µM*
CCN1CCN(Cc2ccc(NC(=O)c3cc(NC(=O)c4cncc(-c5ccc(C#N)cc5)c4)cc(OC)c3)cc2C(F)(F)F)CC1	-13.2%[8.37 µM]	-99.4*	0.465µM*	-4.9	-11.2	0.104µM*
CCCNC(=O)c1ccc2c(=O)c(O)c(-c3ccc(Cl)c([N+](=O)[O-])c3)[nH]c2c1	5.01µM*	5.8	u	-3.1	1.6	u
SMILES	HCV inh	HCMV inh	Pf growth 48h	CHX counter	Shiga toxin inh	Pf growth 96h
O=S1(=O)CC(O)C(Nc2ccc(Cl)cc2)C1 (stereo not drawn)	1.4%	u	9.9%	0.8	-4.6	3.7µM*
COC(=O)/C=C/[C@@H](CC1CCCC1)NC(=O)C(F)(F)F	x	-11.7	x	x	x	x
CCCCC[C@]12Cc3cc(OC)c(OC)cc3C(O1)c1c(cc(C)n(-c3ccccc3)c1=O)O2	x	x	u	0.6	i	36.5%[5.75 µM]
Nc1cc(-c2ccccc2)nc2ccccc12	x	7.7	x	x	x	x
Cn1c(Cc2cccs2)nnc1SCC(=O)Nc1ccccc1F	13.9%	-13.4	u	x	x	1.0%
COc1ccc(NC(=O)N(C)C[C@@H]2Oc3ccc(NC(=O)NC(C)C)cc3CC(=O)N([C@H](C)CO)C[C@@H]2C)cc1	9.0%	-15.3	x	x	x	x
CN1C2CCC1CC(OC(=O)c1cccc(O)c1)C2 (stereo not drawn)	-6.0%	-3.3	x	x	x	x
FC(F)(F)c1ccc2c(c1)nnn2C1CCN(Cc2nnnn2Cc2ccccc2)CC1	-20.9%	-5.9	7.38µM*	-0.3	2.6	10.4µM*
COc1ccc(Cc2nnc(NC(=O)C(C)C)s2)cc1	-4.8%	65.1	-7.3%	-0.5	-2.4	2.0%
CC(=O)c1c(C)[nH]c(C(=O)Nc2cccc(S(=O)(=O)N(C)c3ccccc3)c2)c1C	25.1µM*	-3.0	u	-5.0	2.4	u
Cc1cccc(C)c1-n1nnnc1C(c1ccnc2ccccc12)N1CCN(C/C=C/c2ccccc2)CC1 (stereo not drawn)	x	-16.5	x	x	x	x
Cc1cc(N=Nc2ccc(Cl)cc2)cc(CN2CCCC2)c1O	u	5.1	0.233µM*	-2.3	-1.0	0.294µM*
CCCCN(CCCC)C(=O)c1cc2ccccc2c(=O)o1	-13.5%	-68.1*	-12.5%	-1.2	10.2	-15.2%
O=C(CSC(=S)N1CCCC1)c1cc(Br)cc(Br)c1O	12.6µM*	u	u	-1.8	1.6	7.3%
O=C(Nc1ccccn1)c1ccc(=O)[nH]n1	0.5%	-6.1	1.4%	7.2	-6.6	x
O=C(Cc1cccc(NC(=O)C2CCN(C(=O)C3CC3)CC2)c1)Nc1cccc(C(=O)N2CCCCC2)c1	-1.2%	25.6	x	x	x	x
Cc1ccc(-n2c(/C=C/c3ccc4c(c3)OCO4)nc3ccccc3c2=O)cc1	3.7%	-101.6*	u	-5.6	-0.5	u
CC(C)CCn1cnc2c(NCc3ccccc3)ncnc21	9.5%	15.9	x	29.2*	36.5	-28.6%
COc1ccc(/C=N/Nc2nc(N)cc(Cl)n2)cc1OC	15.9%	18.8	13.0%	20.6*	45.9	u
CCc1ccccc1N(C(=O)c1snc(C(N)=O)c1N)C(C(=O)NCC1CCCO1)c1ccc(OC)c(OC)c1 (stereo not drawn)	-19.8%	-25.3	11.7µM*	-7.3	-4.5	44.0%
CCOc1ccc(Nc2oc(-c3ccc(COc4ccc(C)cc4)o3)nc2C#N)cc1	x	-20.1	x	x	x	x
COc1cc(NC(=O)Cn2nnnc2-c2ccccc2F)cc(OC)c1OC	x	-24.1	x	x	x	x
COc1ccc(NC(=O)CN(C)C(=O)c2ccc3ccccc3n2)cc1	-9.8%	-4.4	x	x	x	x
COc1ccc(N2CCN(S(=O)(=O)c3c(C)nc4scc(C)n4c3=O)CC2)cc1	5.6%	-29.7	u	-3.8	-1.0	1.7%

Compound activity: PubChem BioAssay, National Center for Advancing Translational Sciences (NCATS)
